Measured values reported in PubChem BioAssay (NCATS).
Values joined by “and” are separate entries in the source; they are usually repeats but may differ in a detail not shown here. Identical values can stand only once. Inconclusive results are not listed. Active and inactive are the calls of the source. Unless noted, calls follow the shape of the dose curve; as a rule, active = well fitted curve in the direction sought with a large enough effect; inconclusive = small, poorly fitted or top-dose-only effect, or another doubt; inactive = no such curve, though single readings can be large; an effect the other way counts as inactive or inconclusive.

Assays:
[1] = Cell Viability - BJ (AID 421; calls by dose curve;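 also: potency is read from the fitted curve at half-maximal effect; cells exposed to compound for 40 hours at 37 °C before readout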); settings: BJ fibroblast viability, qHTS
Summary of the method: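 Quantitative HTS: ATP depletion in BJ cells after 40 hr compound exposure in complete culture medium, detected with CellTiter-Glo; AC50 from standard Hill fits.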

[2] = Cell Viability - HepG2 (AID 433; calls by dose curve;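 also: potency is read from the fitted curve at half-maximal effect; potency for ATP loss meaning cytotoxicity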); settings: qHTS
Summary of the method: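 HepG2 cells, 1500 per well, treated 40 hr at 37 °C in complete medium; viability from intracellular ATP by CellTiter-Glo luminescence. Normalized to DMSO and 100 uM tamoxifen; AC50 from Hill fit of qHTS concentration-response.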

[3] = Cell Viability - MRC5 (AID 434; calls by dose curve;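 also: potency is read from the fitted curve at half-maximal effect; potency reflects cytotoxicity seen as loss of intracellular ATP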); settings: MRC5 lung fibroblast viability, qHTS
Summary of the method: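 ATP luminescence read-out (CellTiter-Glo, 20 min RT) after 40 hr, 37 °C compound exposure of 1500 MRC5 cells/well. Data normalized to DMSO (basal) and 100 uM tamoxifen (100% inhibition); AC50 from standard Hill equation.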

[4] = target: Mitogen-activated protein kinase 10 (Mus musculus) (UniProt Q61831); test: JNK3 AlphaScreen Assay (AID 530; active = well fitted curve in either direction with a large enough effect, not every such curve was filed as active;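 also: kinase came from lysate of stimulated human HepG2 cells; signal reports phosphorylation of biotinylated GST-cJun 1-79 at Ser73 with 10 µM ATP; % is scaled to controls: 0 for no effect and ±100 for the full control effect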); settings: JNK3 lysate, c-Jun phosphorylation; series mostly up to 57.1 µM
Summary of the method: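 Activity was read by AlphaScreen after JNK3-containing HepG2 lysate (cytokine pre-activated) phosphorylated biotinylated GST-cJun with 10 uM ATP at room temperature. Phospho-Ser73 cJun antibody with Protein-A acceptor beads provided detection.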

[5] = Cell Viability - Renal Proximal Tubule (AID 545); settings: renal proximal tubule cells viability; at 91.7 µM (top of the series), primary cells of rat origin unless noted; also: nearly all actives have a fitted effect of over 40% in size
Summary of the method: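 Rat renal proximal tubule primary cells, 1000/well, exposed to compounds for 40 hr at 37 °C in complete medium; cellular ATP read by CellTiter-Glo luminescence. AC50 from concentration-response fitted with standard Hill equation.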

[6] = Cell Viability - Mesenchymal (AID 546); settings: mesenchymal cells viability, qHTS; series mostly up to 91.7 µM;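 also: cells exposed to compound for 40 hours before reading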
Summary of the method: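 Human renal mesenchymal cells (glomerulus-derived), 1000 cells/well, 5 hr 37 °C pre-incubation; compound 40 hr, 37 °C; CellTiter-Glo, 20 min RT; luminescence; AC50 via Hill equation.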

[7] = Cellular Toxicity (caspase-3) Jurkat (AID 655); settings: Jurkat caspase-3 activation, luminescence, DMSO = 0%, tamoxifen = 100%; at 92.2 µM (top of the series);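 also: cells exposed to compound for 16 h at 37 °C before reading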
Summary of the method: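 Jurkat cells (5000/well) in complete medium exposed 16 h at 37 C; caspase-3/7 activity read by Caspase-Glo luminescence after 20 min at room temperature. Normalized to DMSO and 100 uM tamoxifen; AC50 from Hill fits.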

[8] = Cellular Toxicity (caspase-3) HUV-EC-C (AID 656); settings: HUV-EC-C cells, caspase-3 activation (apoptosis), vehicle = 0, 100 µM tamoxifen = 100%; series mostly up to 92.2 µM
Summary of the method: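 HUV-EC-C cells (1000/well) in complete medium, compound-treated 16 h at 37 °C; caspase-3/7 activity read by Caspase-Glo 3/7 luminescence. Normalized to DMSO (basal) and 100 uM tamoxifen (100%); AC50 from Hill-equation concentration-response fits.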

[9] = Cellular Toxicity (caspase-3) SHSY5Y (AID 657); settings: SH-SY5Y caspase-3 activation, DMSO zero, 10 µM staurosporine = 100%; series mostly up to 91.7 µM
Summary of the method: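 SH-SY5Y human neuroblastoma cells, 1500/well, exposed to compound for 16 hours at 37 °C in complete medium. Caspase-3/7 activity read by Caspase-Glo luminescence after 1 hr at room temperature, normalized to DMSO and 10 uM staurosporine; AC50 from Hill fit.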

[10] = Cellular Toxicity (caspase-3) BJ (AID 658); settings: BJ fibroblasts, luminescence, normalized: DMSO 0%, staurosporine 100%; series mostly up to 91.7 µM
Summary of the method: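 qHTS, BJ fibroblasts, 1000 cells/well; 5 hr preincubation, 16 hr compound, 37 °C; Caspase-Glo 3/7 reagent, 1 hr RT; luminescence. DMSO = 0%, 10 uM staurosporine = 100%. Hill-equation AC50.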

[11] = Cellular Toxicity (caspase-3) MRC-5 (AID 659); settings: MRC-5 cells, luminescence, normalized: DMSO 0%, 10 µM staurosporine 100%; series mostly up to 91.7 µM
Summary of the method: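 MRC-5 fibroblasts, 1500/well; 16 h cpd, 37 °C; Caspase-Glo 3/7, 1 h RT; lumi read. Norm: DMSO = 0%, 10 uM staurosporine = 100%. Hill-fit AC50 from qHTS conc-response.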

[12] = Cellular Toxicity (caspase-3) Mesangial (AID 660); settings: mesangial cells, normalized: DMSO 0%, 100 µM tamoxifen 100%; series mostly up to 91.7 µM;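 also: cells exposed to compound for 16 h before the caspase read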
Summary of the method: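 Caspase 3/7 activation measured by Caspase-Glo 3/7 luminescence (20 min, room temperature) following 16 h exposure of mesangial cells (1000/well); AC50 from Hill-equation fit, normalized to DMSO and 100 uM tamoxifen.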

[13] = Cellular Toxicity (caspase-3) SK-N-SH (AID 661); settings: SK-N-SH caspase-3 activation, qHTS, DMSO as zero, staurosporine as full; series mostly up to 91.7 µM
Summary of the method: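 Caspase 3/7 activation was read by luminogenic substrate cleavage after 16 hour treatment of SK-N-SH cells. Signal was scaled between DMSO and 10 uM staurosporine, and concentration-response data were fitted with the Hill equation for AC50.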

[14] = Cellular Toxicity (caspase-3) H-4-II-E (AID 663); settings: H-4-II-E rat hepatoma, scaled: DMSO 0%, 100 µM tamoxifen 100%; series mostly up to 92.2 µM;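 also: cells exposed to compound for 16 hr before readout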
Summary of the method: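 H-4-II-E rat hepatoma, 1500 cells/well, 5 hr settle at 37 °C; compound 16 hr, 37 °C, complete medium; Caspase-Glo 3/7, 20 min RT; luminescence. DMSO = 0%, 100 uM tamoxifen = 100%; Hill-equation AC50.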

[15] = Cellular Toxicity (caspase-3) Renal Proximal Tubule (AID 667); settings: renal proximal tubule cells; at 91.7 µM (top of the series), primary cells freshly taken from rat, solvent-only wells 0%, staurosporine 100% unless noted;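 also: cells exposed to compound for 16 hours at 37 °C before detection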
Summary of the method: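 Freshly isolated primary rat kidney proximal tubule cells, 1000/well, treated 16 hr at 37 °C, then Caspase-Glo 3/7 luminescence after 1 hr. Normalized to DMSO and 10 uM staurosporine; AC50 from Hill fit.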

[16] = qHTS Assay for Identification of Small Molecule Inducers of Hypoxia Response (AID 2120; active = well fitted curve in the direction sought with a large enough effect in the signal ratio, with a control signal flat, not every such curve was filed as active; the % refers to the signal ratio; also: 0% is about no effect); settings: hypoxia response reporter cells, beta-lactamase ratio readout; series mostly up to 104 µM
Summary of the method: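 Reporter induction read as the CCF4 blue/green (460nm/530nm) emission ratio after 2.5 h dye loading at room temperature. ME-180 HRE-beta-lactamase cells received titrated compounds for 17 h at 37 degrees Celsius; AC50 values derived.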

[17] = qHTS assay for small molecule agonists of retinoid X receptor alpha signaling (AID 588544); settings: HEK293T RXRa-UAS-bla, beta-lactamase reporter, 18 h; 530 nm emission
[18] = qHTS assay for small molecule agonists of the antioxidant response element (ARE) signaling pathway measured by Nrf2-dependant transcriptional activity - cell viability counter screen (AID 720653; active = well fitted curve in the direction sought with a large enough effect in the repeat runs; an effect the other way counts as inactive or inconclusive; also: % is scaled to controls: 0 for no effect and ±100 for the full control effect); settings: ARE-bla HepG2 viability, CellTiter-Glo ATP luminescence, 16 h; stronger effect = lower value
Summary of the method: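 ARE-bla HepG2 cells treated with compounds for 16 h at 37C; this counter screen measures viability as intracellular ATP by CellTiter-Glo luminescence after 30 min at room temperature.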

[19] = qHTS assay for cell viability of HEK293 cells (AID 743288); settings: ATP luminescence (CellTiter-Glo), 18 h; max response: stronger effect = lower value; also: % is scaled to controls: 0 for no effect and ±100 for the full control effect; nearly all actives have a fitted effect of over 50% in size
Summary of the method: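 Steps: plate 2,000 parental HEK293 cells per well; incubate ≥5 h, 37 C; add compounds in DMSO; incubate 18 h, 37 C; add CellTiter-Glo; wait 30 min at room temperature; read luminescence.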

[20] = qHTS assay for cell viability of the p53RE-bla HCT-116 cell line (AID 743292); settings: p53RE-bla HCT-116 viability, ATP luminescence, 16 h; series mostly up to 95 µM; also: % is scaled to controls: 0 for no effect and ±100 for the full control effect; nearly all actives have a fitted effect of over 55% in size
Summary of the method: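 CellSensor p53RE-bla HCT-116 cells (4,000/well) pre-incubated 5 h at 37 C, then exposed to compounds in DMSO for 16 h at 37 C. Viability read as ATP content by CellTiter-Glo luminescence after 30 min at room temperature.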

Cc1ccc(O)c(C)c1
-1.3% and -5.42%: max response [17]
inactive: Potency [1] > 92 µM | Potency [2] > 92 µM | Potency [3] > 92 µM | outcome [4] | activity change, negative = cytotoxicity [5] -11.8% [at 91.7 µM] | outcome [6] | caspase-3 activation [7] 2.67% | outcome [8] | outcome [9] | outcome [10] | outcome [11] | outcome [12] | outcome [13] | outcome [14] | caspase-3 activation [15] -3.58% [at 91.7 µM] | outcome [16] | max response [18] -4.5% and -1.52% | max response [19] -1.16% and -6.96% and -11.5% | Potency [20]

C=CC(=O)OCC
inactive: Potency [1] > 92 µM | Potency [2] > 92 µM | Potency [3] > 92 µM | outcome [4] | activity change, negative = cytotoxicity [5] 0.0849% | outcome [6] | caspase-3 activation [7] -0.667% | outcome [8] | outcome [9] | outcome [10] | outcome [11] | outcome [12] | outcome [13] | outcome [14] | caspase-3 activation [15] -0.996% | outcome [16] | max response [18] -9.08% | max response [19] -0.244% | Potency [20]
-5.05%: max response [17]

CCC[CH2][Sn]([Cl])([Cl])[Cl]
inactive: Potency [1] > 92 µM | Potency [2] > 92 µM | Potency [3] > 92 µM | outcome [4] | activity change, negative = cytotoxicity [5] -9.62% | outcome [6] | caspase-3 activation [7] 1.34% | outcome [8] | outcome [9] | outcome [10] | outcome [11] | outcome [12] | outcome [13] | outcome [14] | caspase-3 activation [15] 6.84% | outcome [16] | max response [18] -3.93% and 8.73% | max response [19] 9.1% and -10.4% | Potency [20]
-13.2% and -14.8%: max response [17]

Clc1ccc2ccccc2c1
-15.7%: max response [17]
inactive: Potency [1] > 92 µM | Potency [2] > 92 µM | Potency [3] > 92 µM | outcome [4] | activity change, negative = cytotoxicity [5] -5.07% | outcome [6] | caspase-3 activation [7] 0.888% | outcome [8] | outcome [9] | outcome [10] | outcome [11] | outcome [12] | outcome [13] | outcome [14] | caspase-3 activation [15] 7.88% | outcome [16] | max response [18] 4.36% | max response [19] 3.91% | Potency [20]

O=C(Cl)/C=C/C(=O)Cl
inactive: Potency [1] > 92 µM | Potency [2] > 92 µM | Potency [3] > 92 µM | outcome [4] | activity change, negative = cytotoxicity [5] 2.59% | outcome [6] | caspase-3 activation [7] 0.334% | outcome [8] | outcome [9] | outcome [10] | outcome [11] | outcome [12] | outcome [13] | outcome [14] | caspase-3 activation [15] -3.63% | outcome [16] | max response [18] 3.07% | max response [19] 1.49% | Potency [20]
-9%: max response [17]

C=CC(=C)C
inactive: Potency [1] > 92 µM | Potency [2] > 92 µM | Potency [3] > 92 µM | outcome [4] | activity change, negative = cytotoxicity [5] 5.45% | outcome [6] | caspase-3 activation [7] 0.843% | outcome [8] | outcome [9] | outcome [10] | outcome [11] | outcome [12] | outcome [13] | outcome [14] | caspase-3 activation [15] -6.39% | outcome [16] | max response [18] -2.67% | max response [19] 2.66% | Potency [20]
8.28%: max response [17]

O=C(Cl)C(Cl)(Cl)Cl
inactive: Potency [1] > 92 µM | Potency [2] > 92 µM | Potency [3] > 92 µM | outcome [4] | activity change, negative = cytotoxicity [5] 0.33% | outcome [6] | caspase-3 activation [7] 3.49% | outcome [8] | outcome [9] | outcome [10] | outcome [11] | outcome [12] | outcome [13] | outcome [14] | caspase-3 activation [15] -1.87% | outcome [16] | max response [18] -1.42% | max response [19] -17% | Potency [20]
2.41%: max response [17]

Cc1ccc([N+](=O)[O-])cc1C
-11.5%: max response [17]
inactive: Potency [1] > 92 µM | Potency [2] > 92 µM | Potency [3] > 92 µM | outcome [4] | activity change, negative = cytotoxicity [5] -10.6% | outcome [6] | caspase-3 activation [7] -0.46% | outcome [8] | outcome [9] | outcome [10] | outcome [11] | outcome [12] | outcome [13] | outcome [14] | caspase-3 activation [15] -2.52% | outcome [16] | max response [18] 4.05% and -7% | max response [19] -0.535% and -15% | Potency [20]

CC(C)(OO)c1ccccc1
21.6% and -3.11%: max response [17]
inactive: Potency [1] > 92 µM | Potency [2] > 92 µM | Potency [3] > 92 µM | outcome [4] | activity change, negative = cytotoxicity [5] -8.61% | outcome [6] | caspase-3 activation [7] -2.32% | outcome [8] | outcome [9] | outcome [10] | outcome [11] | outcome [12] | outcome [13] | outcome [14] | caspase-3 activation [15] -7.39% | outcome [16] | max response [18] -8.73% and -2.9% | max response [19] -6.54% and -1.29% | Potency [20]

CC(Cl)Cl
inactive: Potency [1] > 92 µM | Potency [2] > 92 µM | Potency [3] > 92 µM | outcome [4] | activity change, negative = cytotoxicity [5] -11.4% | outcome [6] | caspase-3 activation [7] 1.86% | outcome [8] | outcome [9] | outcome [10] | outcome [11] | outcome [12] | outcome [13] | outcome [14] | caspase-3 activation [15] -1.5% | outcome [16] | max response [18] -2.99% | max response [19] -4.5% | Potency [20]
-6.24%: max response [17]
